A number with no mark means an inactive call. Records with an inconclusive call do not appear. Active and inactive are the calls of the source. Unless noted, calls follow the shape of the dose curve; as a rule, active = well fitted curve in the direction sought with a large enough effect; inconclusive = small, poorly fitted or top-dose-only effect, or another doubt; inactive = no such curve, though single readings can be large; an effect the other way counts as inactive or inconclusive.

A short description of experiment [1]: AP1 Signaling Pathway (AID 357; active = well fitted curve in either direction with a large enough effect, not every such curve was filed as active;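 also: ME-180 reporter cells stimulated with EGF at its EC50 level; % is scaled to controls: 0 for no effect and ±100 for the full control effect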). A digest of the protocol:
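Titration-series screen for positive or negative modulators of EC50 EGF-induced signaling in ME-180 cells carrying an AP-1-driven beta-lactamase reporter. After 5 hours at 37 degrees Celsius, CCF4 460nm/530nm emission ratio gave %Activity; AC50 values derived.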

A short description of experiment [2]: qHTS Assay for Identification of Small Molecule Antagonists for NFkB Signaling Pathway (AID 895; active = well fitted inhibition curve with a large enough effect in the signal ratio, with a control signal flat, not every such curve was filed as active; the % refers to the signal ratio; also: % is scaled to controls: 0 for no effect and ±100 for the full control effect). The method, boiled down: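 ME-180 NFkB-bla cells (beta-lactamase under NFkB response element), plated overnight, treated with compound then 10 pM TNF alpha (about EC50) for 5 hrs at 37 C. LiveBLAzer FRET read at 460/530 nm emission, 405 nm excitation.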
The nature of experiment [3]: qHTS Assay for Identification of Small Molecule Agonists for Thrombopoietin (TPO) Signaling Pathway (AID 917). Also: % is scaled to controls: 0 for no effect and ±100 for the full control effect. A digest of the protocol:
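Quantitative HTS for pathway activators: compounds were pin-transferred onto IL-3-starved Ba/F3 cells expressing human TPO receptor, TPO was added at its EC50 (26 pM final), and after 24 hrs at 37 C reporter luciferase was measured.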
(Quantitative high-throughput screening tests each substance at several concentrations.)

Experiment [4] deals with Muscarinic acetylcholine receptor M1 (Rattus norvegicus) (UniProt P08482). Briefly: qHTS Assay for Antagonists of Acetylcholine Muscarinic M1 Receptor: Kinetic Measurement of Intracellular Calcium Response (AID 943). Also: series mostly up to about 35 µM; nearly all actives have a fitted effect of over 75% in size. The method, boiled down: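 Read-out: peak over basal Fluo-4 fluorescence, kinetic at 1 Hz for 4 min after EC80 carbachol (100 nM final). Rat M1-CHO cells, dye loaded 1 h at 37C, compound added 10 min before agonist.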
Sequence of Muscarinic acetylcholine receptor M1 (Rattus norvegicus) (P08482 whole entry, looked up): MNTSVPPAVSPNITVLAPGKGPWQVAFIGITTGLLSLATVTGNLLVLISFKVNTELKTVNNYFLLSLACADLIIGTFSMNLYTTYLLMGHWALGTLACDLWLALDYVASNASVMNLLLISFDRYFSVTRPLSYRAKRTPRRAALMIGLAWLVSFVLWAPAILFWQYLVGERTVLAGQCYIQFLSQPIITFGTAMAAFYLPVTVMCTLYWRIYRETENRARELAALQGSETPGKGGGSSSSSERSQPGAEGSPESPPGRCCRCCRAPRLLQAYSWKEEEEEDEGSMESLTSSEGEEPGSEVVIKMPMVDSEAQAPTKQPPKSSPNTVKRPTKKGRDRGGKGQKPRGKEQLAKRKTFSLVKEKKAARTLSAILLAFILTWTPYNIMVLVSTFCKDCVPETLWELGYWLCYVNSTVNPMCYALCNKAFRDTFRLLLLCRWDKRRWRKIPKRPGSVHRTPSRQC

The target of experiment [5] is Cytochrome P450 3A4 (Homo sapiens) (UniProt P08684). Kind of experiment: qHTS Assay for Activators of Cytochrome P450 3A4 (AID 885). Also: nearly all actives have a fitted effect of over 65% in size. The method, boiled down:
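CYP3A4 activity: Luciferin-PPXE O-dealkylation, 25uM substrate, 200mM KPO4, RT throughout. Read-out is luciferase luminescence; higher values reflect activation.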

In experiment [6] the target is Cytochrome P450 2D6 (Homo sapiens) (UniProt P10635). Kind of experiment: qHTS Assay for Inhibitors and Substrates of Cytochrome P450 2D6 (AID 891). Also: nearly all actives have a fitted effect of over 60% in size. Also: potency is read from the fitted curve at half-maximal effect. The method, boiled down: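 Luminescent read-out of luciferin formed by 5 nM human CYP2D6 demethylating 30 uM Luciferin-ME EGE (Km level) over 60 min at room temperature after NADPH regeneration addition. Data normalized to full inhibition by 1.43 uM quinidine.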
Sequence of Cytochrome P450 2D6 (Homo sapiens) (P10635 whole entry, looked up): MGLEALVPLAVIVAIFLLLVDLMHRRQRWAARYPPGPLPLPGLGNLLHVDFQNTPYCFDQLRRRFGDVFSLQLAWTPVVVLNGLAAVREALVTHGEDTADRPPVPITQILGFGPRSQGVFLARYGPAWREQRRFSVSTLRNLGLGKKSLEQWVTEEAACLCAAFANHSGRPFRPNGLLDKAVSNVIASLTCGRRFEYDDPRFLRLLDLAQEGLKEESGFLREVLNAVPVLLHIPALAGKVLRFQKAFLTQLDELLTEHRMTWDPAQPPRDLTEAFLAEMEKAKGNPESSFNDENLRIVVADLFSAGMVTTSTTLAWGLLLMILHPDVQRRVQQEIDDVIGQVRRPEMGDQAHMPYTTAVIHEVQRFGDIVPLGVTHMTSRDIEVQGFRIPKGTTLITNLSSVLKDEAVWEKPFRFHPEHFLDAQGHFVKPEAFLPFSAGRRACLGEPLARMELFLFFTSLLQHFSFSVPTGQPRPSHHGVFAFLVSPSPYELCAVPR

Experiment [7] deals with Cytochrome P450 3A4 (Homo sapiens) (UniProt P08684). Kind of experiment: qHTS Assay for Inhibitors and Substrates of Cytochrome P450 3A4 (AID 884). Also: series mostly up to about 57 µM; % is scaled to controls: 0 for no effect and ±100 for the full control effect; nearly all actives have a fitted effect of over 50% in size. The method, boiled down:
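Luminescent readout of luciferin produced by CYP3A4 (20 nM) dealkylation of Luciferin-PPXE, 25 uM (its KM). NADPH-driven reaction ran 60 min at RT after 10 min compound preincubation; data scaled to 57 uM ketoconazole as 100% inhibition.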

The target of experiment [8] is Cytochrome P450 2C19 (Homo sapiens) (UniProt P33261). Briefly: qHTS Assay for Inhibitors and Substrates of Cytochrome P450 2C19 (AID 899). Also: potency is read from the fitted curve at half-maximal effect; nearly all actives have a fitted effect of over 60% in size. The method, boiled down: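 5 nM human CYP2C19 with 10uM Luciferin-H EGE (at KM) in 50mM KPO4, compound preincubated 10 min at 37C, then NADPH regeneration for 60 min at 37C. Luciferin read by luminescence after detection reagent; normalized to 57uM ketoconazole as full inhibition.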
Sequence of Cytochrome P450 2C19 (Homo sapiens) (P33261 whole entry, looked up): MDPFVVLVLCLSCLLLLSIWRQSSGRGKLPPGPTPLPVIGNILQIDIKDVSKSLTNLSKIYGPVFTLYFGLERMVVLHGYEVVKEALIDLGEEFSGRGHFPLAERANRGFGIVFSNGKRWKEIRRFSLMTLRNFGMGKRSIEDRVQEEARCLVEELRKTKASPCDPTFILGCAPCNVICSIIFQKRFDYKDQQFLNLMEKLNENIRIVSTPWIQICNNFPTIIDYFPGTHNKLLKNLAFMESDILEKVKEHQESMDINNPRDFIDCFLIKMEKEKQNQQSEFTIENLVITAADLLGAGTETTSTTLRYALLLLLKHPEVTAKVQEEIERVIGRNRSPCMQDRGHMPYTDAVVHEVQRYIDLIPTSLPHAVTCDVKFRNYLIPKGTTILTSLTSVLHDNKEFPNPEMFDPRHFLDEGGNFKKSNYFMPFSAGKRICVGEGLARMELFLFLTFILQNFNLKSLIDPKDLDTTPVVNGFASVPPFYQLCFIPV

A short description of experiment [9]: Counterscreen for APE1 Inhibitors: Fluorescent Dye Displacement Validation Assay (AID 1707).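 Also: plate controls were ThO with dsDNA and no compound for no effect and ThO without dsDNA for full effect.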 The method, boiled down:
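Signal: ThO fluorescence (ex 480 nm/em 540 nm) on binding 50 nM dsDNA; displacement by test compound reduces it. Conditions: 250 nM dye, 50 mM Tris-HCl pH7.5, 2 mM MgCl2, 50mM NaCl, 0.01% Tween-20.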
A general note: A counterscreen serves to expose hits that act by an unwanted route or on another target.

Experiment [10] is described as follows: qHTS for differential inhibitors of proliferation of Plasmodium falciparum line 7G8 (AID 1815).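 Also: parasite growth measured after three days of incubation.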 Also: potency is read from the fitted curve at half-maximal effect.
The nature of experiment [11]: qHTS for differential inhibitors of proliferation of Plasmodium falciparum line D10 (AID 1877).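 Also: parasites grown with compound for 72 h before DNA staining.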 Also: potency is read from the fitted curve at half-maximal effect.
Experiment [12] in a line: qHTS for differential inhibitors of proliferation of Plasmodium falciparum line Dd2 (AID 1882). Also: nearly all actives have a fitted effect of over 65% in size. Also: potency is read from the fitted curve at half-maximal effect. Conditions: Potency: Plasmodium falciparum Dd2 proliferation inhibition. A digest of the protocol:
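RBC culture, 0.3% parasitemia / 2.5% Hct final; cpd added by pin tool in DMSO; 72 h, 37 C, 5% CO2; lysis buffer + SYBR Green I, o/n RT dark; FI 485/535; norm. to artemisinin 0.29 uM and DMSO.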

A short description of experiment [13]: qHTS for differential inhibitors of proliferation of Plasmodium falciparum line HB3 (AID 1886).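 Also: parasites grown with compound for 72 h before SYBR Green readout.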 Also: potency is read from the fitted curve at half-maximal effect. Conditions: Potency: Plasmodium falciparum HB3 proliferation inhibition.
The target in experiment [14] is Ferritin light chain (Equus caballus) (UniProt P02791). Briefly: qHTS Validation Assay for Identification of Novel General Anesthetics (AID 2323). Also: series mostly up to about 77 µM; % is scaled to controls: 0 for no effect and ±100 for the full control effect. A digest of the protocol: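 Apoferritin from horse spleen (10 uM) was mixed with 1-aminoanthracene at 50% saturation in PBS, then compounds were added. After 10 min at room temperature, fluorescence was read (ex 380 nm, em 535 nm) and normalized to free-probe and complex controls.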
Sequence of Ferritin light chain (Equus caballus) (P02791 2-175 limits assumed): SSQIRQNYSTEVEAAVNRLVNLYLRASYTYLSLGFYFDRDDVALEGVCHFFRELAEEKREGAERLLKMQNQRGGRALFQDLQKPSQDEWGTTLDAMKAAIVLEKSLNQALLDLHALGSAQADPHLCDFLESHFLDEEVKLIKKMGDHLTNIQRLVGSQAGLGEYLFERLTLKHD

In experiment [15] the target is ATP-dependent DNA helicase Q1 (Homo sapiens) (UniProt P46063). Briefly: qHTS Validation Assay for Inhibitors of RecQ-Like Dna Helicase 1 (RECQ1) (AID 2353).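 Also: plate controls were DMSO vehicle for no effect and enzyme-free control for full effect.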 A digest of the protocol:
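RECQ1T1 50 nM; forked duplex (20 bp + 30-nt ss tails) 200 nM, ATP 2 mM final; pH 8.0, 2 mM MgCl2, 2.5 ug/ml poly(dI-dC); 15 min compound preincubation; discontinuous kinetic read over 2 h at RT.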

For experiment [16], the target named is M-phase phosphoprotein 8 (Homo sapiens) (UniProt Q99549). Briefly: qHTS Validation Assay for Inhibitors for MPP8 Chromodomain Interactions with Methylated Histone Tails (AID 488949). Also: nearly all actives have a fitted effect of over 55% in size. Also: potency is read from the fitted curve at half-maximal effect. A digest of the protocol:
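Disruption of the preformed MPP8–trimethyl-H3K9 peptide complex (both 50 nM, 30 min, RT) is measured after 30 min compound exposure, using AlphaScreen proximity beads; aurintricarboxylic acid titration serves as plate control.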

Experiment [17] addresses Transient receptor potential cation channel subfamily V member 1 (Homo sapiens) (UniProt Q8NER1). Briefly: HTS Assay for Compounds that Act as Enhancers of the Vanilloid Receptor 1 (AID 488979). Also: 0% is about no effect. The method, boiled down: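 TRPV1 cells loaded with Fluo-8 calcium dye; compound added and Ca2+ signal (ex 480/em 520 nm) followed 3 min, then capsaicin at EC20 added and read 2 more min to detect enhancement.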

The target of experiment [18] is Thyrotropin receptor (Homo sapiens) (UniProt P16473). Briefly: qHTS Assay for Antagonists of the Thyroid Stimulating Hormone Receptor (AID 488980). Also: series mostly up to about 58 µM; 0% is about no effect. The method, boiled down: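 Cells expressing human TSHR (HEK293) are dispensed in HBSS/HEPES containing 70 uM RO 20-1724, compound is added, then TSH at EC80 (4 nM final). Antibody in lysis buffer follows, 30 minutes at room temperature before HTRF detection.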
Sequence of Thyrotropin receptor (Homo sapiens) (P16473 whole entry, looked up): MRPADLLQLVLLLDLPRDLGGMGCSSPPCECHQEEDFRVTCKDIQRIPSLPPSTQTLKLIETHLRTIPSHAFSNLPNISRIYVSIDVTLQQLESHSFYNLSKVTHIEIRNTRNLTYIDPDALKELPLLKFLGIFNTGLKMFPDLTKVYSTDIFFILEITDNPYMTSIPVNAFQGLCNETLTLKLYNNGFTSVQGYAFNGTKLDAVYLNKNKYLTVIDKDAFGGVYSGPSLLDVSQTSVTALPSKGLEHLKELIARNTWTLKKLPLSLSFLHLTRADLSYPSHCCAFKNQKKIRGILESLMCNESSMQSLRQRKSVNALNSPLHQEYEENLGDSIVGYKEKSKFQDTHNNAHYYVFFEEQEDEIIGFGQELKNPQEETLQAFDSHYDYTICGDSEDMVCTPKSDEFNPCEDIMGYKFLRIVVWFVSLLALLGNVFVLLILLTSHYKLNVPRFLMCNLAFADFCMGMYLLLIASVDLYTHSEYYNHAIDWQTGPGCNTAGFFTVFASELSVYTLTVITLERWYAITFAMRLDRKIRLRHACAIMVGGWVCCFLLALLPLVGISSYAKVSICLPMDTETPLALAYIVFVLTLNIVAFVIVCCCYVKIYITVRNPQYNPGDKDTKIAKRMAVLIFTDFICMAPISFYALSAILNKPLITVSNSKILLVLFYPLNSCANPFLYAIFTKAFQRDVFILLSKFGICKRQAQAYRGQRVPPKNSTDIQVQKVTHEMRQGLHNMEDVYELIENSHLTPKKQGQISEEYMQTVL

Experiment [19] has as its target Thyrotropin-releasing hormone receptor (Homo sapiens) (UniProt P34981). Briefly: qHTS for Small Molecule Agonists and Allosteric Enhancers of Human TRH Receptor: Validation Screen for Agonists (AID 493127;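 active = calcium activation more than 3 SD above the typical response in the agonist read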;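 also: intracellular calcium rise by fluo-8 fluorescence before TRH EC20 addition; 0% is about no effect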). Conditions: TRH receptor agonist cell assay; at 2 µM; hits give high values. The method, boiled down:
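Read-out: intracellular calcium release measured kinetically by FDSS (fluo-8, ex 480/em 530 nm), 1 reading/s after a 10-cycle baseline. TRHR cells, 2000/well, cultured 18 h at 33.5C, dye-loaded at room temp. Compound-evoked positive calcium signal flags agonists.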

Sequence of Cytochrome P450 3A4 (Homo sapiens) (P08684 whole entry, looked up): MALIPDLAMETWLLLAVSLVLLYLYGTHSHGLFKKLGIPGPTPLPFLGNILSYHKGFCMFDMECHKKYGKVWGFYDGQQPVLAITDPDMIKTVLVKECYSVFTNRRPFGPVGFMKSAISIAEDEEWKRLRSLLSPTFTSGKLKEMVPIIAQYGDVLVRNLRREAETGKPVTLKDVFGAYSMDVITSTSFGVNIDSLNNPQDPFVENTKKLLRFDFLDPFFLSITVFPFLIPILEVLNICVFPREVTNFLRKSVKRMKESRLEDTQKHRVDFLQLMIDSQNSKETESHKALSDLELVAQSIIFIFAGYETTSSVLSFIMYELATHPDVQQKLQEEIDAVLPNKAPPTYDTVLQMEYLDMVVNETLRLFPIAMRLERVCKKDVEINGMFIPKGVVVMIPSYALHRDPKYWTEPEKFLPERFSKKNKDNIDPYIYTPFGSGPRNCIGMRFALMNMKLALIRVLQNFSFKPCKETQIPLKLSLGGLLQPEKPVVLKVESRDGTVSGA
Sequence of Transient receptor potential cation channel subfamily V member 1 (Homo sapiens) (Q8NER1 whole entry, looked up): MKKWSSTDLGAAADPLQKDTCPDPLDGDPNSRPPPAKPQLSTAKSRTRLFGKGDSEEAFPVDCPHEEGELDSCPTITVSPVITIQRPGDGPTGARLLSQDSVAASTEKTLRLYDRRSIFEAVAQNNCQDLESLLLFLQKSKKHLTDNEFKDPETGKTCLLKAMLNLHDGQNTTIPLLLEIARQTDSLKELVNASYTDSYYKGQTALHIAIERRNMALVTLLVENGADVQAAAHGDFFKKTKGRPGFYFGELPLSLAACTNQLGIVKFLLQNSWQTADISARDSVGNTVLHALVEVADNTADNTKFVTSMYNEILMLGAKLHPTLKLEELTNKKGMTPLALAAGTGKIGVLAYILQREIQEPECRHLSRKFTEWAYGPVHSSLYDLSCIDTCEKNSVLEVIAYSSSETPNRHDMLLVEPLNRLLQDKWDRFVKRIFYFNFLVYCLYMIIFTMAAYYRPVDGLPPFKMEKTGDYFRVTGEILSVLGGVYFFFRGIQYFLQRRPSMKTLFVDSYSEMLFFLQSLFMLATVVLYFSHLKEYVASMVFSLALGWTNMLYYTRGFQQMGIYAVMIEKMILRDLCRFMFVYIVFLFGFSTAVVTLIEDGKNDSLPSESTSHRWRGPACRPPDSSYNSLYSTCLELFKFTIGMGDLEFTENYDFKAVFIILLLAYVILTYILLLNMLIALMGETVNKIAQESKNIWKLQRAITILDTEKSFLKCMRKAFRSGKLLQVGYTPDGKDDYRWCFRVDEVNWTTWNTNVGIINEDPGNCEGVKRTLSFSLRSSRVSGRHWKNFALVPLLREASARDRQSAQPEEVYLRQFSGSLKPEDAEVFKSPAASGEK
Sequence of M-phase phosphoprotein 8 (Homo sapiens) (Q99549 whole entry, looked up): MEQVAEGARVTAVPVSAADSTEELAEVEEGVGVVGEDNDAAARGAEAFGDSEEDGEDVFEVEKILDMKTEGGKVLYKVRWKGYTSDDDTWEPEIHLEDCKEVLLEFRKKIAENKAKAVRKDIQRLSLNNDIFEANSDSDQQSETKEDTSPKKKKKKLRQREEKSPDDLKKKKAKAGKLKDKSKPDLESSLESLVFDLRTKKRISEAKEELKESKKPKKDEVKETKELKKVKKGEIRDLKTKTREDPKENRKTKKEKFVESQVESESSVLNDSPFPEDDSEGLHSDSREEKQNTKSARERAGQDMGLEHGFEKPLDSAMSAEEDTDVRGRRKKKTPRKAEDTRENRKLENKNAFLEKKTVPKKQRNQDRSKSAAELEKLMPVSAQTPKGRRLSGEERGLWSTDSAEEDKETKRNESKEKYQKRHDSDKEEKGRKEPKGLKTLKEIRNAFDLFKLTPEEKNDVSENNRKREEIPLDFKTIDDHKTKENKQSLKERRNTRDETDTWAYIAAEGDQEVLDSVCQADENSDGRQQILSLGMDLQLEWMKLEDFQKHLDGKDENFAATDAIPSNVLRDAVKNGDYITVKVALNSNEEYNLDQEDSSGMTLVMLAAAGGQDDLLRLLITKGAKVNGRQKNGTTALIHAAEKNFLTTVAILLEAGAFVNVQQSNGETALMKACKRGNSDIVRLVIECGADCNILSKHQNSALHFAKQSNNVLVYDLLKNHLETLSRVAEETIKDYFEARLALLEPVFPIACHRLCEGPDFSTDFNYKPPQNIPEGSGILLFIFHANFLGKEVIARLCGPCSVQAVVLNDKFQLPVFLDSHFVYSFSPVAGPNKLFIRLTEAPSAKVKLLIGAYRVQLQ
Sequence of Thyrotropin-releasing hormone receptor (Homo sapiens) (P34981 whole entry, looked up): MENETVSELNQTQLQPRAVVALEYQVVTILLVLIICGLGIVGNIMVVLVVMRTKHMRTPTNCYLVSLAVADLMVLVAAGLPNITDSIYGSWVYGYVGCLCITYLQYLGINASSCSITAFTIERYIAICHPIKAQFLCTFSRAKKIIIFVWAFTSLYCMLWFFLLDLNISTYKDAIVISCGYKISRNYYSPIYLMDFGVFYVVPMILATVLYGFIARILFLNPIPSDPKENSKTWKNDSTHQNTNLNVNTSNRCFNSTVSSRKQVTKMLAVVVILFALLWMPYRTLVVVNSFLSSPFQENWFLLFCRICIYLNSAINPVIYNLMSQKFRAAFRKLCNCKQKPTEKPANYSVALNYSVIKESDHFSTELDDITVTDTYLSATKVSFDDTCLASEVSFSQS

`N[C@H](CCP(=O)(O)O)C(=O)O`: the result in experiment [1] and in experiment [3] was inactive. For the same compound, the Potency entry in experiment [2] and in experiment [4] was “inactive” in each case.
Take `C[C@H](N)Cc1c[nH]c2ccc(O)cc12`: the compound was called inactive in experiment [1] and in experiment [3]. In experiment [4], the Potency entry was “inactive”.
As for `CC1OC(=O)C(C(C)C)NC(=O)C(C(C)C)OC(=O)C(C(C)C)NC(=O)C(C)OC(=O)C(C(C)C)NC(=O)C(C(C)C)OC(=O)C(C(C)C)NC(=O)C(C)OC(=O)C(C(C)C)NC(=O)C(C(C)C)OC(=O)C(C(C)C)NC1=O` (stereo unspecified), the Potency result in [5] is “inactive”.
Regarding `CC(C)(C)c1o[nH]c(=O)c1C[C@H](N)C(=O)O`, the Potency entry in experiment [6] and in experiment [4] was “inactive” each time. The call in experiment [3] was inactive.
Take `c1ccc(C[C@@H](c2ccccc2)N2CCCCC2)cc1`: the Potency result in [5] was “inactive”. The Potency in experiment [6] was 2 µM (active).
In the case of `c1cncc(C2CCCCN2)c1` (stereo unspecified), the Potency entry in experiment [7] is “inactive”.
Turning to `CC[C@]1(C2=NCCN2)Cc2ccccc2O1`, the outcome in experiment [1] was inactive.
`c1ccc2c(c1)OC[C@@H](C1=NCCN1)O2`: the Potency in [6] was 0.631 µM (active); in experiment [8], 7.94 µM (active). In addition, the Potency result in experiment [4] was “inactive”.
Turning to `Cc1o[nH]c(=O)c1C[C@H](N)C(=O)O`, the Potency entry in experiment [2] is “inactive”. Besides, the Potency in experiment [8] is 2.51 µM (active). Moreover, the outcome in experiment [3] was inactive.
For the compound `C=C(C)[C@H]1CN[C@H](C(=O)O)[C@@H]1CC(=O)O`, the Potency result in experiment [7] and in experiment [2] was “inactive” throughout.
As for `CN1CCc2cc(O)cc3c2C1Cc1ccc(O)c(O)c1-3` (stereo unspecified), the Potency entry in experiment [9] and in experiment [15] was “inactive” in each case. In addition, the Potency in experiment [10] is 8.91 µM (active); in experiment [11], 12.6 µM (active); in experiment [12], 8.91 µM (active); in experiment [13], 12.6 µM (active); in [16], 22.4 µM (active). For the same compound, the call in experiment [14], in [17] and in experiment [18] was inactive. In addition, the activation in experiment [19] was 1.44%.
Consider `N#CC(C#N)=Cc1ccc([N+](=O)[O-])c(O)c1`, for which the Potency result in experiment [5], in experiment [2], in experiment [4], in [9], in [10] and in experiment [11] was “inactive” in each case. For the same compound, the Potency result in experiment [12], in experiment [13], in [15] and in [16] was “inactive” each time. Further, the compound was classed as inactive in experiment [3], in experiment [14], in [17] and in experiment [18]. Moreover, in [19], the activation was -0.188%.
As for `CCN1C[C@]2(C)CC[C@H](O)[C@@]34C5C[C@@H]6[C@@H](OC)C[C@@](O)(C5[C@H]6O)[C@@H](CC23)[C@@H]14` (stereo partly specified), the Potency result in experiment [7] was “inactive”.
With `C=CCN1C[C@H](C)N([C@@H](c2ccccc2)c2ccc(C(=O)N(CC)CC)cc2)C[C@H]1C`, the Potency result in [5] was “inactive”.

(Values after PubChem BioAssay (NCATS).)
